# Assay results taken from PubChem BioAssay (NCI).
# The panel holds about 83,000 compounds, 20% with a hit somewhere; the sample as a whole holds those more often.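 Percent growth is the endpoint: 0 to 100 indicates growth inhibition (40 means 60% inhibition), 0 means no net growth, and negative values indicate cell death.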 A number with no mark means an inactive call. Active and inactive are the calls of the source. The calls were made as follows: active = growth percent below 10; inactive = the rest.
# Legend:
# Assay in all cases: NCI-60 one-dose screen, 48 h (100 = growth as untreated, 0 = no growth, -100 = all killed)
# Conditions in all cases: 10 µM unless noted
# [1] = test system: NCI-H23 lung
# [2] = test system: NCI-H226 lung
# [3] = test system: NCI-H322M lung
# [4] = test system: HOP-62 NSCLC
# [5] = test system: NCI-H460 lung
# [6] = test system: HOP-92 NSCLC
# [7] = test system: NCI-H522 lung
# [8] = test system: A549/ATCC NSCLC
# [9] = test system: 786-0 renal
# [10] = test system: COLO 205 colon
# [11] = test system: DU-145 prostate
# [12] = test system: K-562 leukemia
# [13] = test system: MALME-3M melanoma
# [14] = test system: MDA-MB-231 breast
# [15] = test system: RXF 393 renal
# [16] = test system: SF-268 CNS
# [17] = test system: SF-295 CNS
# [18] = test system: SF-539 CNS
# [19] = test system: UACC-257 melanoma
# [20] = test system: M14 melanoma
SMILES,growth [1],growth [2],growth [3],growth [4],growth [5],growth [6],growth [7],growth [8],growth [9],growth [10],growth [11],growth [12],growth [13],growth [14],growth [15],growth [16],growth [17],growth [18],growth [19],growth [20]
CC(C)n1nc(-c2ccc3oc(N)nc3c2)c2c(N)ncnc21,2.3% (active),-28.2% (active),-7.33% (active),-25.5% (active),5.28% (active),-40% (active),2.22% (active),-6.71% (active),-36.7% (active),-3% (active),2.37% (active),18.3%,-40.7% (active),-15.1% (active),-43.1% (active),-1.05% (active),-50.9% (active),-43.7% (active),-27.8% (active),-18.8% (active)
O=C1NCCN1/N=C/c1c(Cl)n(Cc2ccc(Cl)cc2)c2ccccc12,98.2%,64.8%,110%,136%,41.4%,62.8%,93.9%,70%,96.5%,75.2%,89.4%,65.2%,150%,73.9%,69.4%,104%,74.2%,87.2%,64.6%,114%
Cc1nn(C)c2ncnc(Nc3ccccc3Br)c12,101%,96.3%,106%,101%,106%,104%,98.7%,99.3%,97.8%,119%,103%,97.1%,111%,85.2%,104%,99.2%,95.8%,99.9%,105%,101%
CCOc1cc(\C=N/N=C(N)/C(N)=N\N=C/c2ccc(O)c(OCC)c2)ccc1O,97.7%,99.9%,103%,109%,107%,116%,105%,107%,110%,5.55% (active),111%,83%,123%,94.7%,95.9%,98.1%,106%,112%,108%,113%
Cc1nn(-c2ccccc2)c(Oc2ccccc2)c1/C=N/NC(=O)Cn1c(=O)sc2ccccc21,37.4%,69.8%,74.9%,57.4%,55.6%,50.1%,40.6%,37.5%,74.5%,28.5%,76.1%,25.2%,52.7%,53.6%,70.6%,55%,45.3%,71.4%,66.1%,56.2%
CCC(C)C(N)C(=O)NC(CC(C)C)C(=O)N1CCCC1C(=O)NC(Cc1c[nH]c2ccccc12)C(=O)NC(CCCCN)C(=O)NC(Cc1c[nH]c2ccccc12)C(=O)N1CCCC1C(=O)NC(Cc1c[nH]c2ccccc12)C(=O)NC(Cc1c[nH]c2ccccc12)C(=O)N1CCCC1C(=O)NC(Cc1c[nH]c2ccccc12)C(=O)NC(CCCNC(=N)N)C(=O)NC(CCCNC(=N)N)C(N)=O (stereo not given),104%,112%,100%,103%,107%,86.2%,97.7%,106%,102%,97.2%,98.4%,104%,122%,116%,110%,116%,144%,110%,97.8%,108%
Cc1ccc(C(=O)Nc2ccc(CN3CCN(C)CC3)c(C(F)(F)F)c2)cc1C#Cc1cnc(N)c2ccccc12,-46% (active),21.6%,17%,15%,-86.8% (active),-14.8% (active),-44.3% (active),-65.7% (active),-77.4% (active),-66.3% (active),-89.3% (active),-23.5% (active),-59.9% (active),-63.4% (active),-75.5% (active),1.65% (active),-35.9% (active),-84.8% (active),-50.3% (active),-76.7% (active)
CCOC(=O)c1c(NC(=S)Nc2ccc([N+](=O)[O-])cc2)sc2c1CCCCC2,69.4%,70.8%,83.5%,102%,69.7%,0.0405% (active),58.7%,84.4%,92.9%,105%,89.8%,81.1%,72.7%,79.7%,85.6%,89%,87.2%,92%,70.4%,93.7%
Cn1ncc(CC(=O)O)c1-n1nnc2cc(Cl)ccc2c1=O,102%,95.2%,80.3%,105%,108%,105%,97.3%,97.3%,96.6%,118%,109%,98.4%,93.9%,94.5%,114%,103%,91.7%,96.7%,100%,100%
CCCCC/C=C/CCC(=O)N[C@H]1[C@H](Oc2c3cc4cc2Oc2ccc(cc2Cl)[C@@H](O[C@@H]2O[C@H](CO)[C@@H](O)[C@H](O)[C@H]2NC(C)=O)[C@@H]2NC(=O)[C@H](NC(=O)[C@@H]4NC(=O)[C@H]4NC(=O)[C@@H](Cc5ccc(c(Cl)c5)O3)NC(=O)[C@@H](N)c3ccc(O)c(c3)Oc3cc(O)cc4c3)c3ccc(O)c(c3)-c3c(O[C@H]4O[C@H](CO)[C@@H](O)[C@H](O)[C@@H]4O)cc(O)cc3[C@H](C(=O)O)NC2=O)O[C@H](CO)[C@H](O)[C@@H]1O,93.4%,105%,108%,113%,107%,96.4%,103%,99.8%,101%,103%,112%,98.6%,108%,100%,112%,98.5%,94.8%,110%,89.4%,109%
O=C(/C=C/c1ccc(Cl)cc1)c1ccc(Nc2ccnc3cc(Cl)ccc23)cc1,71.1%,111%,89.6%,72.2%,133%,15.2%,88.3%,62.7%,62.8%,107%,145%,27.8%,79.9%,48.4%,-41.4% (active),164%,9.54% (active),122%,93.4%,84.5%
CN(C)C(=S)NN=C(c1ccccn1)c1ccccn1,38.5%,24.6%,11.5%,26%,0.166% (active),64.7%,13.7%,12.9%,14.6%,38%,-18.9% (active),7.91% (active),-6.46% (active),40.3%,6.64% (active),24.6%,21.5%,-48.2% (active),35.9%,17.2%
O=C1/C(=C/c2ccc(-c3ccc(Cl)cc3)o2)SC(=S)N1CCc1ccc(O)cc1,81.3%,84.1%,70.3%,46.8%,9.88% (active),55.3%,-18.8% (active),17.6%,60.9%,16.8%,29.1%,26.1%,76.7%,75.6%,70%,31.2%,104%,70.9%,42%,38.2%
O=C(Nc1ccc2[nH]ncc2c1)c1csc(Nc2ccccc2)n1,47.3%,67.2%,46.5%,50.7%,11.9%,77.9%,17.5%,40.7%,38.9%,33.2%,21.4%,20.7%,69%,58.5%,12.9%,56.6%,22.6%,22.5%,77.2%,24.5%
CCNCCNc1c(C)c(-c2ccc(C(F)(F)F)cc2)c(C#N)c2nc3ccccc3n12,90%,84.8%,84.3%,90.9%,94.1%,47.1%,76.8%,88.7%,77%,88.2%,99.1%,54.8%,109%,90.9%,90.4%,80.8%,91.4%,82.7%,79.6%,56.1%
